Reference: the supplement of paper PMC4166925
± gives the standard deviation of the averaged measurements. Over roughly 33,000 sequences, “E-score (dimensionless, -0.5 to 0.5)” has its median near -0.046; the highest 2% begin near 0.36. Many of the other results were omitted from the sample, so the highest values are more common in it than they were.

test system: T1, SpTbr T-box DNA-binding domain (GST fusion); experiment: PBM E-score of 8-mer (E-score (dimensionless, -0.5 to 0.5)); Tbr is Tbrain of the sea star Patiria miniata (Pm) or the sea urchin Strongylocentrotus purpuratus (Sp); higher = stronger binding preference; settings: the construct has about 5 more residues each side
T1 sequence: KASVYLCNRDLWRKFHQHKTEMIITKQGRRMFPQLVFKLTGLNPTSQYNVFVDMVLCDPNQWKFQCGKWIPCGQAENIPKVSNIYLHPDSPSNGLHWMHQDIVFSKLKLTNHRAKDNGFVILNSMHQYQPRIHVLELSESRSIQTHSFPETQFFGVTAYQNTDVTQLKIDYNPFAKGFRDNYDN
Method: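 Universal protein-binding microarray (Agilent AMADID 016060, 60-bp probes with a 35-bp variable region) incubated with 200 nM GST-fused Strongylocentrotus purpuratus Tbr T-box DNA-binding domain (residues 362-554) in PBS pH 7.5. Scored for every ungapped 8-mer (given with its reverse complement) as E-score (range -0.5 to 0.5; >0.45 counts as bound) and Z-score of median probe intensity. Two replicate arrays (datasets 1 and 2).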
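Further: protein at 200 nM in PBS on universal double-stranded arrays.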

| Sequence | PBM E-score of 8-mer |
| --- | --- |
| GACAACTC | 0.252 ± 0.019 |
| CGAAGACC | -0.109 ± 0.036 |
| CAGGCGTC | 0.236 ± 0.056 |
| CATCGCGA | 0.197 ± 0.0055 |
| GAGGACAC | 0.155 ± 0.015 |
| CTGTCAAA | 0.249 ± 0.057 |
| AGCGGTGC | -0.00638 ± 0.018 |
| AGTCTACG | -0.209 ± 0.008 |
| GAACTAAC | 0.135 ± 0.023 |
| AACCCCTG | -0.108 ± 0.043 |
| AATGTGAT | 0.253 ± 0.0037 |
| GGTCAGAC | -0.274 ± 0.051 |
| AGGTGTTG | 0.482 ± 0.0055 |
| CATGTGAG | 0.137 ± 0.0055 |
| AACCACTT | -0.0435 ± 0.018 |
| ATAAGTCA | -0.102 ± 0.017 |
| ATATGAAT | -0.00217 ± 0.023 |
| CGTCGCAC | 0.327 ± 0.0036 |
| GGCGACAC | 0.381 ± 0.0043 |
| AGTGCCAA | 0.359 ± 0.0081 |
| ATTTCGCA | 0.335 ± 0.025 |
| CTAGATAA | -0.00975 ± 0.025 |
| ATCGACAG | 0.286 ± 0.005 |
| CCACCTAC | 0.248 ± 0.043 |
| AAGGGTAA | -0.088 ± 0.0016 |

| Sequence | PBM E-score of 8-mer |
| --- | --- |
| GAGGTGCC | 0.379 ± 0.019 |
| ATGTCACC | 0.323 ± 0.0098 |
| GTGAGAAA | 0.441 ± 0.016 |
| GCACACAC | 0.294 ± 0.035 |
| GTCATCTA | -0.0343 ± 0.015 |
| ACCACCTA | 0.109 ± 0.065 |
| AGGTAGCA | 0.0725 ± 0.016 |
| GCCCGTCC | -0.216 ± 0.0065 |
| CTCACATC | 0.377 ± 0.013 |
| CCACCTGC | 0.269 ± 0.0095 |
| CGCCACAC | 0.3647 ± 0.0013 |
| AGACCCAC | 0.0705 ± 0.1 |
| CCTGTGAA | 0.363 ± 0.011 |
| ATAGAGTC | -0.206 ± 0.0048 |
| ACTAGGTA | -0.0768 ± 0.014 |
| TGAGCGCA | 0.00286 ± 0.049 |
| CATATCTA | -0.24 ± 0.025 |
| CTTCACAA | 0.32 ± 0.0058 |
| GCACCTAA | 0.339 ± 0.04 |
| AAAAGGTG | 0.41 ± 0.0094 |
| AATCTTCC | -0.133 ± 0.036 |
| AGGCGAGA | 0.373 ± 0.012 |
| GACAGTGC | 0.152 ± 0.025 |
| ATCAGGTA | -0.128 ± 0.008 |
| ACTGTGAA | 0.413 ± 0.0064 |

| Sequence | PBM E-score of 8-mer |
| --- | --- |
| CCTTACAC | 0.3668 ± 0.0022 |
| AGGTTTGC | -0.0997 ± 0.11 |
| AACCTTCG | -0.0878 ± 0.018 |
| TACCTTGA | 0.01 ± 0.065 |
| GTTGCGAA | 0.393 ± 0.0099 |
| CCTGTGAG | 0.24582 ± 4.2e-05 |
| AGTTGTCC | -0.136 ± 0.07 |
| CTGGTGAC | 0.162 ± 0.074 |
| CGTGCCAC | 0.254 ± 0.041 |
| TCACTTCA | 0.151 ± 0.018 |
| TGTGAGAA | 0.4336 ± 0.0026 |
| GACCTGCC | 0.0636 ± 0.012 |
| ATCACACA | 0.425 ± 0.017 |
| GGTGTTAA | 0.472 ± 0.0062 |
| AACAGCTA | 0.232 ± 0.018 |
| GCCCACTA | -0.0422 ± 0.07 |
| CAGCGTGG | -0.111 ± 0.012 |
| CACAGGTG | 0.453 ± 0.005 |
| ATTAACAG | 0.139 ± 0.014 |
| ACGCAAGC | -0.101 ± 0.061 |
| CGAACGAG | 0.0552 ± 0.067 |
| CAAAGGTC | -0.105 ± 0.028 |
| GTTCACAA | 0.376 ± 0.02 |
| GTTCAACA | -0.118 ± 0.054 |
| CTTCACTA | 0.0992 ± 0.0044 |

| Sequence | PBM E-score of 8-mer |
| --- | --- |
| GTCCAGCA | -0.295 ± 0.06 |
| CAAGGTGA | 0.392 ± 0.0089 |
| CAAGTGCG | 0.395 ± 0.02 |
| ATGGTGTG | 0.39 ± 0.023 |
| GAGTGTGC | 0.296 ± 0.015 |
| AGTGTGAT | 0.4721 ± 0.0012 |
| CCCGCCTA | -0.0474 ± 0.13 |
| CCAACACG | 0.232 ± 0.013 |
| GTCTAGAA | -0.242 ± 0.049 |
| AGTCCATA | -0.295 ± 0.063 |
| ATAGCCGG | -0.203 ± 0.015 |
| AATAGGTC | -0.154 ± 0.017 |
| CATTCGCC | -0.147 ± 0.039 |
| ATGCGAGA | 0.172 ± 0.017 |
| CGTTCGTA | -0.134 ± 0.018 |
| CAGAGATC | -0.204 ± 0.022 |
| GATCGAGA | 0.00394 ± 0.097 |
| TCATCTCA | 0.0482 ± 0.019 |
| AAACCTTG | -0.17 ± 0.045 |
| GATGCCTA | -0.279 ± 0.11 |
| AATGTGGC | 0.219 ± 0.02 |
| CACTTGTA | 0.116 ± 0.046 |
| AAGCGGTG | -0.1161 ± 0.00078 |
| CATGCGCC | -0.226 ± 0.0069 |
| GCAGCGAA | 0.104 ± 0.068 |

| Sequence | PBM E-score of 8-mer |
| --- | --- |
| AAGTGTTG | 0.422 ± 0.02 |
| ATGTCACG | 0.204 ± 0.017 |
| GAGTGTTA | 0.386 ± 0.021 |
| CTTCTCTC | 0.08 ± 0.04 |
| GCGCTGTA | 0.206 ± 0.014 |
| ACTGCTCG | 0.0799 ± 0.013 |
| AGCGCACG | 0.137 ± 0.04 |
| ATGTTGGG | -0.0592 ± 0.0084 |
| CGCGTGAG | 0.313 ± 0.0063 |
| ACTGCGAT | 0.117 ± 0.0014 |
| CAGAGCGC | -0.00751 ± 0.044 |
| AAGGCGTG | 0.392 ± 0.037 |
| ACCCCCTC | -0.0672 ± 0.037 |
| GAGCGCTA | 0.205 ± 0.021 |
| AAGGGTGT | 0.383 ± 0.015 |
| CTTACACA | 0.276 ± 0.035 |
| GTGTGGAA | 0.3848 ± 0.0012 |
| GATGTCAA | 0.197 ± 0.0064 |
| AGTGGGGG | -0.0909 ± 0.05 |
| TGGGGTAA | -0.1604 ± 0.001 |
| CACACCAC | 0.394 ± 0.015 |
| CCTGTCAC | 0.3163 ± 0.0011 |
| ATGGGAGC | -0.168 ± 0.01 |
| ACCACACA | 0.248 ± 0.037 |
| CCTCCTAA | -0.2059 ± 0.001 |

| Sequence | PBM E-score of 8-mer |
| --- | --- |
| GCCTAAGA | -0.128 ± 0.039 |
| ACTTGTAC | -0.109 ± 0.04 |
| AGCAACCA | -0.0779 ± 0.012 |
| ATGGGGGC | -0.283 ± 0.021 |
| ACACATCA | 0.339 ± 0.0072 |
| GTGCCAAA | 0.403 ± 0.0099 |
| GGTTAACA | 0.287 ± 0.012 |
| TCGCGCGA | 0.379 ± 0.0069 |
| AGCTGCCA | 0.111 ± 0.099 |
| CTGTGATA | 0.23 ± 0.055 |
| ATCGTACC | -0.157 ± 0.03 |
| ATACTTGG | -0.22 ± 0.046 |
| GGCCACTA | -0.0216 ± 0.031 |
| GTCTATAA | -0.0104 ± 0.0026 |
| ACAATCAG | -0.0516 ± 0.0027 |
| ACACCCCA | 0.376 ± 0.013 |
| GCGTGACC | 0.369 ± 0.004 |
| GGCTGTCA | 0.172 ± 0.051 |
| CAGATTGA | -0.076 ± 0.021 |
| GTGCGAGA | 0.42 ± 0.0079 |
| AGACACTC | 0.129 ± 0.029 |
| ACACGTCT | 0.342 ± 0.0038 |
| GCCACACA | 0.335 ± 0.0096 |
| TAGGCGAA | 0.0827 ± 0.01 |
| ATTCTCAG | 0.0379 ± 0.094 |

| Sequence | PBM E-score of 8-mer |
| --- | --- |
| ATACCTGG | 0.0363 ± 0.063 |
| AAGCGTGA | 0.415 ± 0.01 |
| CTGACATC | -0.107 ± 0.031 |
| GGTTGTTA | 0.213 ± 0.048 |
| AGTTGACA | 0.4138 ± 0.001 |
| CGGTGTAG | 0.17 ± 0.083 |
| CCCGTTAC | -0.0493 ± 0.068 |
| GGCGAACA | 0.137 ± 0.018 |
| GGCGTCAA | 0.412 ± 0.018 |
| GCACGCGC | 0.216 ± 0.095 |
| CGGCCAAA | -0.0415 ± 0.0054 |
| AAGGTGAC | 0.381 ± 0.026 |
| AGTCACGC | 0.3794 ± 0.0033 |
| GATCACAC | 0.479 ± 0.01 |
| ACGAGGTG | 0.419 ± 0.019 |
| CCTTTTAG | 0.0506 ± 0.044 |
| ATTCACAA | 0.299 ± 0.061 |
| GGGGGCGA | -0.0505 ± 0.016 |
| ACGAGGTA | -0.0678 ± 0.011 |
| ACTTGATA | 0.108 ± 0.039 |
| CCAGGTGA | 0.306 ± 0.012 |
| ACACACCC | 0.33 ± 0.0064 |
